Test results from PubChem BioAssay (NCI).
Values joined by “and” are separate entries in the source; they are usually repeats but may differ in a detail not shown here. Equal entries are not always repeated. This is part of a sample that, as a whole, favours compounds with a hit. Of some 83,000 tested, about 20% had one in any assay.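 Assay: single dose, 48 h. Readout: percent growth (0 = no net growth; negative = cell death). Active: <10.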 Active and inactive are the calls of the source.

What was measured:
Experiment in all cases: NCI-60 one-dose screen, 48 h (100 = growth as untreated, 0 = no growth, -100 = all killed)
Conditions in all cases: 10 µM unless noted
T-47D breast = test system: T-47D breast
BT-549 breast = test system: BT-549 breast
MDA-MB-435 melanoma = test system: MDA-MB-435 melanoma
SW-620 colon = test system: SW-620 colon
MCF7 breast = test system: MCF7 breast
HCT-116 colon = test system: HCT-116 colon
HCC-2998 colon = test system: HCC-2998 colon
KM12 colon = test system: KM12 colon

SMILES | growth (T-47D breast) | growth (BT-549 breast) | growth (MDA-MB-435 melanoma) | growth (SW-620 colon) | growth (MCF7 breast) | growth (HCT-116 colon) | growth (HCC-2998 colon) | growth (KM12 colon)
NC(=O)C1CC2C=CC1C2 (stereo unspecified) | 101% (inactive) and 100% (inactive) | 93% (inactive) and 112% (inactive) | 106% (inactive) and 100% (inactive) | 96.2% (inactive) and 97.5% (inactive) | 100% (inactive) and 102% (inactive) | 92.5% (inactive) and 91.5% (inactive) | 76.5% (inactive) and 110% (inactive) | 112% (inactive) and 105% (inactive)
COc1cc2nc(N3CCN(C(=O)C4COc5ccccc5O4)CC3)nc(N)c2cc1OC (stereo unspecified) | 91.2% (inactive) and 93.6% (inactive) and 96% (inactive) | 86.9% (inactive) and 96.6% (inactive) and 105% (inactive) | 96.5% (inactive) and 90.2% (inactive) and 92.2% (inactive) | 92% (inactive) and 97.7% (inactive) and 109% (inactive) | 91.7% (inactive) and 95.2% (inactive) and 101% (inactive) | 105% (inactive) and 79.8% (inactive) and 104% (inactive) | 102% (inactive) and 105% (inactive) and 108% (inactive) | 103% (inactive) and 99.6% (inactive) and 102% (inactive)
CC(=O)c1ccc2c(c1)N(CCCN1CCN(CCO)CC1)c1ccccc1S2 | 160% (inactive) and 37.8% (inactive) | 88.1% (inactive) and 44.6% (inactive) | 84.1% (inactive) and -67% (active) | 95% (inactive) and -52.1% (active) | 79.2% (inactive) and -31.2% (active) | 83.9% (inactive) and -11.8% (active) | 102% (inactive) and -55.5% (active) | 105% (inactive) and 2.29% (active)
CCN(CC)CCC(CNc1ccnc2cc(Cl)ccc12)c1ccc(OC)cc1 (stereo unspecified) | 57.9% (inactive) and 77.2% (inactive) | 72.2% (inactive) and 66.1% (inactive) | 8.96% (active) and -30.1% (active) | 77.2% (inactive) and 61.2% (inactive) | 80.6% (inactive) and 72.3% (inactive) | 46.5% (inactive) and 39.4% (inactive) | 70.9% (inactive) and 52.7% (inactive) | 77.9% (inactive) and 75.8% (inactive)
O=C(CCl)c1ccc2c(c1)Nc1ccccc1S2 | 71.2% (inactive) and -3.6% (active) | 74% (inactive) and 76.1% (inactive) | 100% (inactive) and 88.9% (inactive) | 92.2% (inactive) and 79.1% (inactive) | 85.5% (inactive) and -32.4% (active) | 69.1% (inactive) and 64.3% (inactive) | 83.3% (inactive) | 104% (inactive) and 102% (inactive)
O=C(O)C1(C(=O)O)CCC1.[NH2-].[NH2-].[Pt+2] | 96.6% (inactive) and 102% (inactive) | 103% (inactive) and 106% (inactive) | 108% (inactive) and 99.5% (inactive) | 111% (inactive) and 103% (inactive) | 98.5% (inactive) and 90.9% (inactive) | 107% (inactive) and 108% (inactive) | 97.2% (inactive) and 118% (inactive) | 112% (inactive) and 100% (inactive)
O=[N+]([O-])c1ccc(/C=N\NC(=S)Nc2ccc(F)cc2)cc1 | 94.5% (inactive) and 88.4% (inactive) | 97.9% (inactive) | 109% (inactive) and 101% (inactive) | 106% (inactive) and 94.1% (inactive) | 89% (inactive) and 97.8% (inactive) | 71.7% (inactive) and 53% (inactive) | 106% (inactive) and 87.6% (inactive) | 98.6% (inactive) and 81.3% (inactive)
COC(=O)c1nc(N)nc(C(=O)OC)c1C(=O)c1ccc(OC)cc1 | 101% (inactive) and 35.5% (inactive) | 144% (inactive) and 77.1% (inactive) | 104% (inactive) and 66.8% (inactive) | 113% (inactive) and 61.9% (inactive) | 96% (inactive) and 41.9% (inactive) | 108% (inactive) and 38.1% (inactive) | 108% (inactive) and 79.3% (inactive) | 107% (inactive) and 53.7% (inactive)
COc1ccc2c(=O)cc(-c3ccccc3)[nH]c2c1 | 50.7% (inactive) and 57.1% (inactive) | 48.6% (inactive) and 45.1% (inactive) | -46.6% (active) and -12% (active) | 23.1% (inactive) and 33.3% (inactive) | 18.2% (inactive) and 14.8% (inactive) | 16.7% (inactive) and 8.27% (active) | 17.4% (inactive) and 2.14% (active) | 14.1% (inactive) and 8% (active)
Oc1ccccc1C=NCC1CCC(CN=Cc2ccccc2O)CC1 (stereo unspecified) | 96.9% (inactive) | 113% (inactive) | 104% (inactive) | 47.4% (inactive) | 66% (inactive) | 52.8% (inactive) | 101% (inactive) | 107% (inactive)
Fc1ccccc1Nc1n[nH]c(=S)s1 | 103% (inactive) | 112% (inactive) | 117% (inactive) | 105% (inactive) | 105% (inactive) | 98% (inactive) | 110% (inactive) | 104% (inactive)
Oc1nc(NCCc2ccccc2)sc1/C=C1\C=Nc2ncccc21 | -1.34% (active) and 2.6% (active) | 5.29% (active) and -7.9% (active) | 18.5% (inactive) and 21% (inactive) | 7.8% (active) and 9.88% (active) | 2% (active) and 4% (active) | 5.84% (active) and 9.69% (active) | 66.2% (inactive) and 53.9% (inactive) | 9.25% (active) and 13.1% (inactive)
O=[N+]([O-])c1ccccc1N(S(=O)(=O)c1ccccc1)S(=O)(=O)c1ccccc1 | 105% (inactive) and 92.7% (inactive) | 106% (inactive) | 100% (inactive) and 98.1% (inactive) | 102% (inactive) and 97.3% (inactive) | 127% (inactive) | 110% (inactive) and 91.4% (inactive) | 101% (inactive) and 106% (inactive) | 96.1% (inactive) and 92% (inactive)
COc1cc(C(=O)N/N=C/c2ccc(N(C)C)cc2)cc(OC)c1OC | 63.3% (inactive) | -2.93% (active) | -11.9% (active) | 26.2% (inactive) | 18.3% (inactive) | 10.1% (inactive) | 12% (inactive) | 17% (inactive)
COc1ccc(CCN(C)CCCC(C#N)(c2ccc(OC)c(OC)c2)C(C)C)cc1OC (stereo unspecified) | 98.2% (inactive) and 106% (inactive) | 94.4% (inactive) and 93.3% (inactive) and 94.6% (inactive) | 102% (inactive) and 93.3% (inactive) and 97.9% (inactive) | 92.8% (inactive) and 100% (inactive) and 92.6% (inactive) | 89% (inactive) and 106% (inactive) and 95.3% (inactive) | 75% (inactive) and 78.9% (inactive) and 93.4% (inactive) | 99.7% (inactive) and 111% (inactive) and 97.5% (inactive) | 114% (inactive) and 115% (inactive) and 95.6% (inactive)
NCCSC(C[N+](=O)[O-])c1ccccc1Cl (stereo unspecified) | 87.5% (inactive) | 81.1% (inactive) | -24.7% (active) | -51.3% (active) | -19.1% (active) | -83.9% (active) | -77.8% (active) | -55.6% (active)
CN1CCN(C2CCN(C(=O)Nc3cc(Oc4ccc(NC(=O)C5(C(=O)Nc6ccc(F)cc6)CC5)c(F)c4)ccn3)CC2)CC1 | -66.4% (active) and 83.7% (inactive) | -68.7% (active) and 98.5% (inactive) | -93% (active) and 85.8% (inactive) | -14.2% (active) and 122% (inactive) | -42.1% (active) and 76% (inactive) | -58.6% (active) and 69.1% (inactive) | -66.8% (active) and 136% (inactive) | -46% (active) and 30.4% (inactive)
OCCN1CCN(CCCN2c3ccccc3Sc3ccc(Cl)cc32)CC1 | 66% (inactive) and 84.1% (inactive) | 59.1% (inactive) and 74.7% (inactive) | -11.6% (active) and 26.5% (inactive) | 80.6% (inactive) and 83.8% (inactive) | 77.2% (inactive) | 35.1% (inactive) and 66.7% (inactive) | 15.2% (inactive) and 70.6% (inactive) | 71.4% (inactive) and 80.5% (inactive)
Cc1nnc(NC/C=C/c2ccccc2)s1 | 91.6% (inactive) and 101% (inactive) | 97.6% (inactive) and 113% (inactive) | 110% (inactive) and 108% (inactive) | – | 98.8% (inactive) and 96.2% (inactive) | 105% (inactive) and 100% (inactive) | 127% (inactive) and 102% (inactive) | 94.4% (inactive)
